Assay in all cases: NCI-60 one-dose screen, 48 h (100 = growth as untreated, 0 = no growth, -100 = all killed)
The subject of one assay is DU-145 prostate. The conditions noted are these: 10 µM unless noted.
A further assay has as its system K-562 leukemia. The conditions noted are these: 10 µM unless noted.
Another assay deals with MALME-3M melanoma. The conditions noted are these: 10 µM unless noted.
In a further assay the test system is MDA-MB-231 breast. The conditions noted are these: 10 µM unless noted.
In a further assay the test system is RXF 393 renal. The conditions noted are these: 10 µM unless noted.
A further assay concerns SF-268 CNS. The conditions noted are these: 10 µM unless noted.
In a further assay the test system is SF-295 CNS. The conditions noted are these: 10 µM unless noted.
For the next assay, the system named is SF-539 CNS. The conditions noted are these: 10 µM unless noted.
In a further assay the test system is UACC-257 melanoma. Particulars: 10 µM.
The test system of the next assay is M14 melanoma. The conditions noted are these: 10 µM unless noted.

About 83,000 compounds went through this panel and 20% of them were active in at least one assay; those are over-represented in the sample as a whole.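 Negative percent growth values reflect cell death: -40 means 40% of the cells present at the start died, and -100 means all died.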 Values without a mark were called inactive. Activity calls are given as the source filed them. The calls were made as follows: active = growth percent below 10; inactive = the rest.

Regarding `Cc1nc2sccn2c1-c1csc(Nc2ccccc2Cl)n1`, the growth is 68.2% with DU-145 prostate; 12.5% with K-562 leukemia; 56.2% in the assay on MALME-3M melanoma; 66.5% in the assay on MDA-MB-231 breast; 67.2% with RXF 393 renal; 71.3% in the assay on SF-268 CNS. Moreover, the growth in the assay on SF-295 CNS is 36.2%; in the assay with SF-539 CNS it was 52%; in the assay on UACC-257 melanoma, 46%; with M14 melanoma it was 36.9%.

Regarding `O=C(O)C(Cc1ccccc1)N1C(=O)/C(=C/C(Cl)=C/c2ccc([N+](=O)[O-])cc2)SC1=S` (stereo not given), the growth in the assay on DU-145 prostate was 35%; with K-562 leukemia it was 9.61% (active); in the assay on MALME-3M melanoma, 3.53% (active); in the assay with MDA-MB-231 breast, 29.5%; in the assay on RXF 393 renal, -47.1% (active); in the assay with SF-268 CNS, 19.2%. The growth was 88.8% with SF-295 CNS, 29.6% in the assay on SF-539 CNS, 18.1% in the assay on UACC-257 melanoma and -13.7% (active) in the assay with M14 melanoma.

Regarding `CN1CCN(c2ccc3cc(-c4nc5ccccc5[nH]4)c(=O)oc3c2)CC1`, the growth in the assay with DU-145 prostate was 112%; in the assay on K-562 leukemia it was 43.7%; with MALME-3M melanoma, 90.4%; in the assay with MDA-MB-231 breast, 80.2%; with RXF 393 renal, 108%; with SF-268 CNS, 105%. The growth was 104% in the assay on SF-295 CNS, 93.5% with SF-539 CNS, 83.3% with UACC-257 melanoma and 88.8% in the assay with M14 melanoma.

Consider `Cc1ccc2c(c1)C(=O)C(c1c(-c3[nH]c(=O)c4ccc(C)cc4c3O)c(O)c3ccccc3c1O)=NC2=O`, for which the growth was -58.7% (active) in the assay with DU-145 prostate; 10.7% with K-562 leukemia; -39.1% (active) in the assay on MALME-3M melanoma; -6.31% (active) with MDA-MB-231 breast; -10.8% (active) with RXF 393 renal; 9.4% (active) in the assay on SF-268 CNS. The growth in the assay on SF-295 CNS was 49.9%; in the assay on SF-539 CNS, 61.1%; with UACC-257 melanoma, 63.1%; in the assay with M14 melanoma it was 35.7%.

Turning to `CN(C)c1ccc(/C=C\N=Nc2ccc(Br)cc2)cc1`, the growth in the assay on DU-145 prostate is 45.8%; in the assay with K-562 leukemia, 16.7%; in the assay with MALME-3M melanoma it was 86.5%; with MDA-MB-231 breast it was 49.6%; in the assay on RXF 393 renal it was 108%; with SF-268 CNS, 52.7%. Also, the growth with SF-295 CNS was 29.1%; with SF-539 CNS it was 5.55% (active); in the assay with UACC-257 melanoma it was 87.5%; in the assay with M14 melanoma, 41.4%.

`COc1ccc(C(=O)/C=C/c2ccc(/C=C/c3cc(OC)c(OC)c(OC)c3)cc2)cc1`: the growth in the assay on DU-145 prostate was 68.4%; in the assay on K-562 leukemia, 14.4%; in the assay with MALME-3M melanoma, 66.8%; with MDA-MB-231 breast, 76.8%; with RXF 393 renal, 71.3%; in the assay with SF-268 CNS, 66.2%. For the same compound, the growth in the assay on SF-295 CNS was 57.9%; in the assay with SF-539 CNS, 86.3%; with UACC-257 melanoma it was 72.5%; in the assay on M14 melanoma it was 67%.

In the case of `Cc1cccc(NC(=O)c2sc3nc4c(cc3c2N)CCCC4)c1`, the growth with DU-145 prostate is 45.6%; in the assay on K-562 leukemia, 17.8%; with MALME-3M melanoma, 24.9%; with MDA-MB-231 breast, 60.9%; with RXF 393 renal, 63.8%; with SF-268 CNS, 51.5%. The growth is 54.5% in the assay on SF-295 CNS, 48.5% in the assay on SF-539 CNS, 46.3% with UACC-257 melanoma and 30.3% with M14 melanoma.

For the compound `COc1cccc(-c2nc3sccn3c2-c2ccnc(NCCCNS(=O)(=O)c3ccccc3)n2)c1`, the growth in the assay with DU-145 prostate was 52.1%; in the assay on K-562 leukemia, 25.5%; with MALME-3M melanoma it was 36.4%; with MDA-MB-231 breast, 59.5%; in the assay with RXF 393 renal, 67.1%; with SF-268 CNS, 62.7%. The growth in the assay on SF-295 CNS was 55%; in the assay with SF-539 CNS it was 70.4%; in the assay on UACC-257 melanoma, 65.7%; in the assay on M14 melanoma it was 25.2%.

For the compound `COc1ccc(/C=C/C(=O)c2cc(OC)c(OC)c(OC)c2)cc1OCc1cn(Cc2ccc(F)cc2)nn1`, the growth in the assay on DU-145 prostate was 59.3%; with K-562 leukemia, 7.36% (active); with MALME-3M melanoma, 92.1%; with MDA-MB-231 breast it was 81.8%; with RXF 393 renal it was 72.2%; in the assay with SF-268 CNS it was 79.3%. Further, the growth was 68.4% in the assay with SF-295 CNS, 6.59% (active) in the assay on SF-539 CNS, 98.3% in the assay with UACC-257 melanoma and 87.7% in the assay on M14 melanoma.

In the case of `C=CCOc1cccc(/C=C/C(=O)c2sc(Nc3cccnc3)nc2C)c1`, the growth in the assay with DU-145 prostate is 38.4%; in the assay with K-562 leukemia it was 28.9%; in the assay on MALME-3M melanoma, 94.6%; with MDA-MB-231 breast, 95.4%; with RXF 393 renal it was 83.5%; in the assay with SF-268 CNS, 81.7%. Further, the growth in the assay with SF-295 CNS was 88.5%; with SF-539 CNS, 76.7%; in the assay with UACC-257 melanoma, 97.2%; in the assay on M14 melanoma it was 71.2%.

Turning to `COc1cc(NCCCN=C(N)NC(N)=NC(C)C)c2ncccc2c1`, the growth is 106% in the assay with DU-145 prostate; 44.6% in the assay with K-562 leukemia; -24.2% (active) with MALME-3M melanoma; 64.9% with MDA-MB-231 breast; 94.8% with RXF 393 renal; 44.1% in the assay on SF-268 CNS. In addition, the growth in the assay with SF-295 CNS was 87.5%; in the assay on SF-539 CNS it was 21.7%; with UACC-257 melanoma, 45.1%; with M14 melanoma, 65.3%.

Take `O=C1c2ccccc2C(=O)c2c1oc1oc3c(c(=O)c21)c(=O)n(-c1ccccc1)c1ccccc31`: the growth in the assay on DU-145 prostate is 94.4%; in the assay on K-562 leukemia it was 26.8%; in the assay on MALME-3M melanoma, 42%; with MDA-MB-231 breast, 97.3%; with RXF 393 renal, -14.1% (active); in the assay with SF-268 CNS, 34.3%. The growth with SF-295 CNS was 18.4%; in the assay on SF-539 CNS, -5.45% (active); with UACC-257 melanoma, 101%; with M14 melanoma, 44.7%.

In the case of `CCOC(=O)C1=C(CSC(=S)N(C2CCCCC2)C2CCCCC2)N(C)C(=O)NC1c1ccccc1` (stereo not given), the growth in the assay with DU-145 prostate is 46.8%; in the assay with K-562 leukemia, 35.2%; in the assay with MALME-3M melanoma it was 71.8%; in the assay on MDA-MB-231 breast it was 62.9%; in the assay with RXF 393 renal, 43.6%; in the assay with SF-268 CNS, 49%. In addition, the growth with SF-295 CNS is 39.9%; in the assay with SF-539 CNS, 71.6%; in the assay on UACC-257 melanoma it was 61.4%; in the assay on M14 melanoma, 56.9%.
